Bioassay records: PubChem, National Center for Advancing Translational Sciences (NCATS)
HCV inh = inhibitors of hepatitis C virus infection; Huh7.5.1 HCVcc-Cre infection, luciferase reporter, 44 h; Potency, µM (highest dose often 41.8 µM), inactives show at the highest dose activity change, negative = inhibition, usual class: inhibitors; hit rate 3.4% among 340,000; AID 651820; also: potency is read from the fitted curve at half-maximal effect; % is scaled to controls: 0 for no effect and ±100 for the full control effect
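Reporter virus HCVcc-Cre (~0.5 moi) infects cells exposed to compound; seeding density 1,000 cells/well with 4 h settling beforehand. Luminescence, 15 sec read, taken 44 h post-infection following a 15 min RT substrate incubation.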
HCMV antiviral = inhibitors of human cytomegalovirus; HFF cells, HCMV-luciferase reporter, 72 h; active compounds read low; activity change, negative = inhibition, % at 57.5 µM; hit rate 4.5% among 410,000; in the data active = activity change below about -60%; inconclusive = no clear call, values can overlap the other calls; inactive = above about -39%; also: % is scaled to controls: 0 for no effect and ±100 for the full control effect
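Inhibition of viral replication was scored as loss of reporter luminescence in HFFs infected with HCMV-luciferase (MOI 1 PFU/cell) for 72 h; compounds tested at 2 doses, normalized to buffer and Salinomycin controls.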
SARS PLpro yeast = SARS-CoV PLP inhibition in yeast; S. cerevisiae expressing SARS-CoV PLpro, growth rescue; Potency, µM (series often up to 32.9 µM), for the others: at the highest dose activity, positive = growth rescue, hits mostly activators; hit rate 0.19% among 330,000; AID 485353; calls by dose curve; also: potency is read from the fitted curve at half-maximal effect; 0% is about no effect; nearly all actives have a fitted effect of over 55% in size
Pf growth 48h = P. falciparum growth inhibition at 48 hours (one generation) | P. falciparum luciferase growth in erythrocytes, 48 h | Potency, µM (titrated, usually from 28.7 µM), for inactives: top-dose activity change, negative = inhibition, actives largely listed as inhibitors | hit rate 5.9% among 310,000; also: potency is read from the fitted curve at half-maximal effect; % is scaled to controls: 0 for no effect and ±100 for the full control effect
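Read-out is firefly luciferase luminescence from an integrated reporter in P. falciparum, so falling signal marks reduced parasite growth. Infected erythrocytes were at 2% hematocrit and 0.1% parasitemia (final) in Albumax-supplemented RPMI 1640.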
Pf growth 96h = P. falciparum growth inhibition at 96 hours; hit rate 6.9% among 320,000; Potency, µM (titrated, usually from 28.7 µM), without a hit: at the top dose activity change, negative = inhibition, actives largely listed as inhibitors; P. falciparum luciferase reporter growth, 96 h; AID 504834; also: potency is read from the fitted curve at half-maximal effect; % is scaled to controls: 0 for no effect and ±100 for the full control effect
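P. falciparum expressing integrated firefly luciferase grown in erythrocytes (2% hematocrit, 0.05% parasitemia final) with compounds for 96 hours at 37 C, 5% CO2. Growth inhibition read as loss of luminescence after adding luciferase detection reagent.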
Sm TGR block = inhibitors of Schistosoma mansoni thioredoxin glutathione reductase | Potency, µM (series often up to 114 µM), for the others: at the top dose activity change, negative = inhibition, hits mostly inhibitors | hit rate 3% among 360,000 | Q962Y6 | purified TGR, DTNB reduction, TNB absorbance 405 nm; also: potency is read from the fitted curve at half-maximal effect; % is scaled to controls: 0 for no effect and ±100 for the full control effect; nearly all actives have a fitted effect of over 60% in size
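TGR 20 nM + NADPH 100 uM (dispensed conc.), cpd preinc 15 min RT; start with NADPH (500 uM addition) then DTNB (15 mM addition). Kinetic TNB absorbance, 405 nm filter. Four-parameter Hill fit across titration.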
* = called active by the depositor; i = inactive; ? = inconclusive; · = no result given; [ ] = dose if it differs, or a comment. Compounds with a hit are over-represented: about 15% of the library has one in this group of screens. Unless noted, calls follow the shape of the dose curve; as a rule, active = well fitted curve in the direction sought with a large enough effect; inconclusive = small, poorly fitted or top-dose-only effect, or another doubt; inactive = no such curve, though single readings can be large; an effect the other way counts as inactive or inconclusive.

SMILES	HCV inh	HCMV antiviral	SARS PLpro yeast	Pf growth 48h	Pf growth 96h	Sm TGR block
CCC1CN2CCc3cc(OC)c(OC)cc3C2CC1CC1NCCc2c1[nH]c1ccc(O)cc21 (centres undefined)	?	-99*	·	·	·	·
COc1ccc(N2CCc3c(C)nc4c(OC)cccc4c32)cc1	?	-66*	3%	?	?	-2%
O=C(CCCc1ccccc1)Nc1nncs1	4%	37	?	15%	-6%	0%
O=C(CSc1nnc(COc2ccc(F)cc2)o1)N1c2ccccc2CCc2ccccc21	·	-30	-7%	4.1µM*	?	-28%
Cc1ccc2c(c1)c1c(c(=O)n(-c3cccc(Cl)c3)c(=O)n1CC(=O)c1ccc(Cl)cc1)n2C	·	17	·	·	·	0%
O=C(Nc1cccc(Cl)c1)C1C2C=CC3(O2)C1C(=O)N(CCN1CCCCC1)C3C(=O)NC1CCCCC1 (centres undefined)	-6%	-40	13%	?	5.2µM*	-3%
COc1cc2c(cc1OC)C(C)N(C(=O)Nc1ccc(F)cc1)CC2 (centres undefined)	-26%	-102*	-1%	-21%	-23%	-8%
COc1ccc2c(C(=O)CN3CCSCC3)c[nH]c2c1	9%	29	0%	-16%	16%	-23%
NNC(=O)c1nc[nH]c1C(=O)Nc1ccccn1	16%	-8	14µM*	13%	?	10%
CC1CC(C)CN(C(=O)COC(=O)CCCN2C(=O)c3cccc4cccc(c34)C2=O)C1 (centres undefined)	-4%	-8	3%	-7%	6%	2%
CCCc1ccc(-c2cc(C(=O)NCCc3ccc(S(N)(=O)=O)cc3)c3ccccc3n2)cc1	?	63	5%	167%	i	-22%
Cc1ccc(C)c(NC(=O)C(Sc2nnc(-c3cccs3)o2)c2ccccc2)c1 (centres undefined)	15%	-17	21%	30%	-10%	5%
Oc1ccc(NCc2ccccc2OCc2ccc(Cl)cc2)cc1	·	-72*	·	·	·	45µM*
Cc1cc(C)c(C)c(OCC(=O)O/N=C(\N)c2ccccn2)c1	10µM*	-10	0%	·	?	0%
CC(=O)CSc1nnc2cc(C)c3cc(C)cc(C)c3n12	·	19	·	·	·	-3%
Cc1ccc(-n2c3c(cc(C(=O)NCCCN4CCOCC4)c2=O)C(=O)CC(C)(C)C3)cc1	0%	-5	-10%	2%	0.83µM*	-22%
COc1cc(C2Nc3ccc4ccccc4c3C3=C2C(=O)CC(C)(C)C3)ccc1OC(C)C(=O)O (centres undefined)	4%	31	-2%	1.7µM*	?	?
O=C(O)c1ccc(Oc2ccc(S(=O)(=O)c3ccc(C(=O)O)c(C(=O)O)c3)cc2)cc1	16%	-6	-9%	-7%	?	-27%
Cc1sc2ncnc(Sc3ccccc3C(=O)O)c2c1C	-27%	-11	-1%	-2%	-1%	-1%
O=C(O)c1ccc2c(=O)n3c(nc2c1)/C(=C/c1cccc(Cl)c1Cl)CCCC3	38%	59	-10%	-25%	12µM*	-5%
O=C(O)c1cn(Cc2ccccc2)c2ccccc2c1=O	17%	?	16%	-26%	-24%	-21%
COc1ccc(NC(=S)NC2CCN(Cc3ccccc3)CC2)cc1OC	-2%	11	0%	9%	63%	-28%
Cc1cc(NC(=O)CSc2nc3c(c(=O)n2-c2ccccc2)SC(C)C3)no1 (centres undefined)	19%	12	4%	?	4.1µM*	-10%
COC(=O)n1c(=O)oc2ccccc21	3%	73	-3%	-4%	24%[5.75 µM]	-4%
CCC(=O)OC1(C)C(=O)C=C2C=C(c3ccsc3)OC=C2C1=O (centres undefined)	-3%	·	1%	30%	44%	32µM*
SMILES	HCV inh	HCMV antiviral	SARS PLpro yeast	Pf growth 48h	Pf growth 96h	Sm TGR block
CCc1ccc(NC(=O)CC2C(=O)N(c3ccc(C)cc3)C(=O)N2CCc2ccncc2)cc1 (centres undefined)	-2%	-5	2%	15µM*	-4%	9%
COc1ccc(C(N)c2csc(Nc3ccc(S(C)(=O)=O)cc3)n2)cc1 (centres undefined)	·	69	·	·	·	·
Cc1ccc(NC(=O)C2(C)CCN2CCc2ccccc2)cc1 (centres undefined)	·	25	·	·	·	·
COc1cc(CN2C[C@@H](CO)O[C@@H](n3cnc4c(Nc5ccccc5)ncnc43)C2)cc(OC)c1OC	·	-10	·	·	·	·
Cn1nnnc1SCCCNCc1cc(Cl)ccc1OCc1ccccc1F	·	?	·	·	·	2%
Cc1nc(-c2ccccn2)nc(SCC(=O)c2ccc(F)cc2)c1Cl	?	?	-8%	?	?	7%
CCOc1ccccc1C(=O)N1CCN=C1SC	5%	-3	11%	·	15µM*	6%
C[C@@H](NC(=O)c1[nH]cnc1C(=O)Nc1ccc(Cl)cc1)c1ccccc1	?	-70*	-5%	?	?	2%
Clc1ccc(-c2ccc(C=Nc3ccc(N4CCOCC4)cc3)o2)cc1	16%	-62*	-16%	-6%	10%	1%
COc1ccc(N2CCN(C(CNC(=O)c3c(F)cccc3F)c3ccc4c(c3)OCO4)CC2)cc1 (centres undefined)	·	7	·	·	·	3%
O=C(NCCCN1CCc2ccccc2C1)C1CCN(c2nnc(-n3cccc3)s2)CC1	?	2	2%	4.1µM*	?	-17%
Cc1nc2cc[nH]n2c(=O)c1CCc1ccccc1	·	-21	·	·	·	·
CCOP(=O)(OCC)C(NC(=O)Nc1ccc(Cl)cc1)c1ccccc1 (centres undefined)	2%	-35	17%	?	-17%	-5%
Cc1ccc(-n2nc3c(c2NC(=O)c2ccco2)CS(=O)(=O)C3)cc1C	·	12	-1%	3%	-2%	-25%
CC(C)NC(=O)c1csc(N2CCN(CCc3ccccc3)C2=O)n1	·	11	·	·	·	·
